Screening results: PubChem BioAssay, National Center for Advancing Translational Sciences (NCATS)
KB-3-1 cytotox – KB-3-1 parental cell cytotoxicity; KB-3-1 viability, CellTiter-Glo ATP luminescence, 72 h; Potency, µM (titrated, usually from 46.1 µM), actives largely listed as cytotoxic; actives 1.4% (n = 400,000); AID 1347075; also: % is scaled to controls: 0 for no effect and ±100 for the full control effect; nearly all actives have a fitted effect of over 60% in size
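KB-3-1 cells, DMEM (no phenol red) + 10% FBS; compound by pin transfer, 72 h, 37 °C. Readout: CellTiter-Glo luminescence after 10 min. Data normalized, curve-fitted.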
SW480 rerep – induces DNA re-replication in SW480 colon adenocarcinoma cells | actives 1.8% (n = 340,000) | SW480 DNA re-replication, Hoechst DNA content imaging, 48 h | Potency, µM (series often up to 46.1 µM), for inactives: at the highest dose re-replication activation, hits mostly activators; also: % of control where 0% means no effect; nearly all actives have a fitted effect of over 55% in size
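Readout is total intensity of Hoechst-stained nuclei, excited at 405 nm and collected at 500-530 nm. Compound treatment lasted 48 hr at 37 C in 5% CO2 before staining.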
KB-V1 MDR tox – kills drug-selected multidrug resistant KB-V1 cells | Potency, µM (top dose mostly 46.1 µM), actives largely listed as cytotoxic | KB-V1 MDR cells viability, CellTiter-Glo, 72 h | actives 3.4% (n = 400,000); also: % is scaled to controls: 0 for no effect and ±100 for the full control effect; nearly all actives have a fitted effect of over 60% in size
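Cells of the MDR subline KB-V1 are plated, dosed with compound at multiple concentrations, and incubated 72 h at 37 degrees C; CellTiter-Glo is then added and luminescence read after 10 min.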
HT1080 IDH1KD tx – kills HT-1080 cells with IDH1 knockdown. HT-1080 IDH1 knockdown viability, ATP luminescence, 48 h. Potency, µM (highest dose often 46.1 µM), inactives show at the highest dose activity, negative = toxicity, actives largely listed as cytotoxic. actives 2% (n = 360,000). AID 686971;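 also: 0% = DMSO wells and -100% = cell-free medium wells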
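Cytotoxicity counter-line: IDH1KD HT-1080, 48 h, CellTiter-Glo. Curves classed by r2, magnitude and activity.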
MCF10A rereplic – DNA re-replication induction in MCF 10a cells; Potency, µM (highest dose often 46.1 µM), without a hit: at the highest dose activity, positive = re-replication, usual class: activators; actives 2.9% (n = 350,000); MCF 10A DNA re-replication, Hoechst nuclear intensity, 48 h; also: % of control where 0% means no effect; nearly all actives have a fitted effect of over 50% in size
HT1080-NT tox – kills 2HG-producing HT-1080-NT fibrosarcoma cells; Potency, µM (doses to about 46.1 µM), without a hit: at the top dose activity, negative = less viability, usual class: cytotoxic; actives 1.6% (n = 360,000); AID 686970; HT-1080-NT fibrosarcoma viability, CellTiter-Glo ATP luminescence, 48 h;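 also: NT is the 2HG producing partner of a matched IDH1 knockdown line; 0% = DMSO-treated cells and -100% = media-only wells without cells; nearly all actives have a fitted effect of over 55% in size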
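Luminescent CellTiter-Glo readout after 48 hours of compound exposure at 37 degrees C defined viability of HT-1080-NT cells. Activity was normalized to DMSO wells and cell-free media wells; concentration-response curves were fitted and assigned curve classes.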
Numbers without * were called inactive; i = inactive; ? = inconclusive; nt = no result given; [ ] = another dose, or the depositor's remark. Sampled rows, rich in hits. Any-hit rate of the full collection: about 7.9%. Calls follow the shape of the dose curve; as a rule, active = well fitted curve in the direction sought with a large enough effect; inconclusive = small, poorly fitted or top-dose-only effect, or another doubt; inactive = no such curve, though single readings can be large; an effect the other way counts as inactive or inconclusive. Potency is read from the fitted curve at half-maximal effect.

SMILES | KB-3-1 cytotox | SW480 rerep | KB-V1 MDR tox | HT1080 IDH1KD tx | MCF10A rereplic | HT1080-NT tox
COc1cccc(CN2CCN(Cc3cc(OC)c(OC)c(OC)c3)CC2)c1OC | i | 0% | ? | 7% | 7% | 1%
COc1cc(/C=C2\CCC(C)C3=C(c4cc(OC)c(OC)c(OC)c4)C(C#N)=C(N)OC32)cc(OC)c1OC (centres undefined) | ? | ? | i | ? | 8.2µM* | -19%
Cc1cc2cc(C#N)c(NCCNC(=S)NCCCN3CCOCC3)nc2cc1C | i | 16µM* | ? | ? | 21µM* | ?
O=C(NNc1ccc([N+](=O)[O-])cc1)c1ccco1 | i | -9% | i | -9% | 1% | -1%
O=C1CCC[C@@H]2C[C@@]3(C[C@@H]4CCN1[C@H]24)Nc1cc(Cl)ccc1NC3=NC1CCCCC1 | i | ? | i | 0% | 8% | 1%
CC1CCCCN1C(=O)c1ccc(OC2CCN(S(=O)(=O)N(C)C)CC2)cc1 (centres undefined) | i | -2% | 23µM* | ? | 8% | -17%
CCOC(=O)c1c(C)n(-c2ccc(OC)cc2)c2ccc(O)c(CN(C)C)c12 | ? | ? | ? | 21µM* | 11% | ?
CSc1nnc(CCNC(=O)OC(C)(C)C)o1 | i | -20% | i | 3% | 3% | -2%
O=S(=O)(/N=C(/Sc1ccc(Cl)cc1)c1ccccc1)c1ccccc1 | i | nt | i | nt | nt | nt
Nc1nc(-c2ccc3c(c2)CCC(=O)N3)cs1 | 5.2µM* | -2% | 3.7µM* | 0% | 6% | 1%
Cn1c(CN2CCCC2)nc2cc(NC(=O)Nc3ccccc3)ccc21 | i | 1% | i | 5% | -4% | -2%
CCc1ccc(NC(=O)c2ccccc2NC(=O)C2CCCO2)cc1 (centres undefined) | i | 8% | 6.5µM* | -3% | 2% | -3%
Cc1ccccc1NC(=O)c1cccc(OCc2c(C)noc2C)c1 | i | -8% | i | 11% | -12% | 11%
CN(C)CCCN(C(=O)C1=COCCO1)c1nc2ccc(Br)cc2s1 | ? | 23% | ? | 23µM* | 14% | 21µM*
Oc1cc(Nc2ccncc2)cc2cccnc12 | i | 4% | i | nt | 22% | nt
COc1ccc(/C=N/NC(=O)CCSc2nc3ccccc3s2)cc1OC | i | ? | i | -4% | ? | -3%
CCCc1ccc(C(=O)CCC(=O)NNC(=O)c2ccncc2)cc1 | 10µM* | -7% | ? | 14% | 7% | 9%
O=C(O)CCCCCNS(=O)(=O)c1cccc2c1C(=O)c1ccccc1C2=O | i | ? | ? | ? | ? | -7%
CCC(C)(C)NC(=O)CN(Cc1ccc2c(c1)OCO2)C(=O)CCC(=O)Nc1cc(C)ccn1 | ? | 0% | ? | -12% | 2% | -11%
O=C(Nc1ccc(-c2nnc3n2CCCCC3)cc1)c1cc2ccccc2o1 | i | 2% | i | -6% | 0% | 0%
Cc1cc(C)n(CC(=O)N2CCCC(N3CCN(c4ccccc4C)CC3)C2)n1 (centres undefined) | i | 5% | i | -3% | -2% | -4%
Cc1ccc(Cl)cc1NC(=O)CCn1cccc1 | i | -6% | i | -4% | -7% | -1%
CCCCn1nnnc1NCc1cc(OC)c(OC)cc1OC | i | -1% | 26µM* | -3% | 0% | 4%
CCOC(=O)C1CCCN(S(=O)(=O)c2cc3c(cc2Cl)NC(=O)CO3)C1 (centres undefined) | i | 1% | i | -1% | -1% | -2%
